# AMA1-RON2 inh – qHTS for Inhibitors of AMA1-RON; Towards Development of Antimalarial Drug Lead: Primary Screen | Potency, µM (titrated, usually from 58.2 µM), inactives show at the highest dose activity change, negative = inhibition, most hits filed as inhibitors | AID 720542, 2013 | AlphaScreen AMA1-biotinylated RON2 peptide binding | 0.2% of 360,000 active | Plasmodium falciparum AMA1 (3D7) - RON2 peptide interaction; active = well fitted inhibition curve with a large enough effect; inconclusive = small, poorly fitted or top-dose-only effect; inactive = no such curve, though single readings can be large or run the other way;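 note: potency is the fitted concentration of half-maximal effect; 0% = vehicle wells and -100% = peptide control; nearly all actives have a fitted effect of over 45% in size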
#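 AMA1 (3D7) with his tag at 25 nM final met compounds first, then biotinylated RON2 peptide at 25 nM; detection used donor plus acceptor beads, 10 µg/mL apiece, read by AlphaScreen after 30 min at room temperature.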
# Shiga inhibitor – A qHTS for Small Molecule Inhibitors of Shiga Toxin; Vero cells, Shiga toxin protein synthesis inhibition reporter; inhibition, % at 38.7 µM; 9.2% of 290,000 active; in the data active = inhibition mostly above about 28%, no sharp cut-off; inactive = mostly below about 43%; note: 0% is about no effect
# Lassa entry inh – qHTS for Inhibitors of binding or entry into cells for Lassa Virus; Lassa virus pseudotype entry inhibition, cell reporter; AID 540256, 2011; 1.2% of 300,000 active; Potency, µM (highest dose often 37.9 µM), inactives show top-dose activity change, negative = inhibition, actives largely listed as inhibitors; calls by dose curve; tested in HEK293 cells; note: potency is the fitted concentration of half-maximal effect; % is set by controls: 0 for no effect and ±100 for the full control effect; nearly all actives have a fitted effect of over 50% in size
# CHX counter – Cycloheximide Counterscreen for Small Molecule Inhibitors of Shiga Toxin; cell reporter, cycloheximide protein synthesis inhibition counterscreen; max response, %; 12% of 300,000 active; in the data active = max response mostly above about 13%, no sharp cut-off; inactive = mostly below about 14%; note: read at 38.3 µM for the half of the compounds with a filed dose; 0% is about no effect
# MARV entry inh – qHTS for inhibitors of binding or entry into cells for Marburg Virus. Marburg virus pseudotyped entry inhibition, cell reporter. Potency, µM (titrated, usually from 37.8 µM), for inactives: top-dose activity change, negative = inhibition, usual class: inhibitors. 1.8% of 300,000 active. AID 540276, 2011; calls by dose curve; tested in HEK293 cells; note: potency is the fitted concentration of half-maximal effect; % is set by controls: 0 for no effect and ±100 for the full control effect
# Active calls of the source: *; ? = inconclusive; nt = no result given; [ ] = another dose, or the depositor's remark. This is one part of a sample in which hits are shown more often than they occur.
SMILES,AMA1-RON2 inh,Shiga inhibitor,Lassa entry inh,CHX counter,MARV entry inh
O=C(O)/C=C/c1cccnc1,-6%,13,nt,-2,nt
O=C(Nc1cccc(O)c1)C(=O)Nc1ccccn1,-1%,27,?,16*,?
Cc1nc(C(=O)NNC(=O)Nc2ccccc2)cs1,63%,18,23%,13*,10%
CCCN1CCCC(c2ccc(Nc3nc(Nc4cc(F)ccc4C(N)=O)c4cc[nH]c4n3)c(OC)c2)C1 (stereo unspecified),nt,nt,14µM*,nt,nt
CCOC(=O)C1CCN(C(=O)c2ccccc2CCc2ccccc2)CC1,7%,-6,nt,1,nt
COc1ccc(NC(=O)NNC(=O)COc2ccc3cc(Br)ccc3c2)cc1,-2%,42,?,13,19%
O=C1c2ccccc2CN1c1ccccc1,-6%,54*,2%[46.1 µM],38*,?
CCCCNC(=O)Nc1cc(C)on1,-6%,13,4%,12,2%
CC(C)c1ccc(S(=O)(=O)N2CCC(n3c(C(F)(F)F)nc4cccnc43)CC2)cc1,nt,nt,-6%[46.1 µM],nt,nt
CC(=O)C(=Nc1ccc(Cl)cc1Cl)NNc1cccc(Cl)c1,?,-2,10µM*,1,?
O=C(CCC1N=C2c3ccccc3N=C(SCc3cccc(Cl)c3)N2C1=O)NCc1ccco1 (stereo unspecified),-12%,24,?,15*,-55%
CC(C)c1ccc2c(c1)C1(NN=C(c3ccccc3)S1)C(=O)N2 (stereo unspecified),?,68*,?,33*,?
Cc1cccc(C(=O)O/N=C(\N)c2ccc(Cl)cc2)c1,15%,71*,nt,56*,nt
CS(=O)(=O)c1ccc2c(c1)sc1nc(=O)c(/C=C3/C=CC(=O)C(O)=C3)c(N)n12,-26%,41*,0%,20*,?
c1ccc(COc2ccc(OCCN3CCCC3)cc2)cc1,?,69*,11%,50*,?
CCN1C(=O)c2cccc3c(S(=O)(=O)NCc4ccco4)ccc1c23,-2%,18*,1%,23*,-24%
O=C(c1cc(C2CCCCN2S(=O)(=O)c2ccc(F)cc2F)on1)N1CCOCC1 (stereo unspecified),-2%,nt,nt,nt,nt
CCN1C(=O)/C(=C2/C=Cc3ccccc3N2C)OC1=S,-1%,44,-12%,37*,?
O=C(NC1=NCCS1)c1ccncc1,1%,8,2%,-2,-18%
Cc1cccc2sc(NC(=O)CSc3nc4ccccc4o3)nc12,7%,-14,-2%,10,?
COc1ccc(N2C(=O)C(CC(=O)Nc3ccccc3)N(CCC3=CCCCC3)C2=O)cc1 (stereo unspecified),nt,nt,1%[46.1 µM],nt,-6%[46.1 µM]
Cc1ccc(N2CCN(C(=O)Cn3ncc4c([nH]c5ccc(C)cc54)c3=O)CC2)c(C)c1,nt,nt,27%[46.1 µM],nt,nt
CCCCc1cc(=O)oc2cc(OS(C)(=O)=O)ccc12,-3%,-33,?,20*,10%
O=Cc1c[nH]c2ccc(OCc3ccccc3)cc12,-6%,nt,nt,nt,nt
O=C(N/N=C/c1cccc(OC2CSC2)c1)c1ccccc1O,-7%,85,14%,26*,?
SMILES,AMA1-RON2 inh,Shiga inhibitor,Lassa entry inh,CHX counter,MARV entry inh
COc1ccccc1CN(C)C(=O)c1ccc(COc2ccccc2)cc1,2%,16,?,11,-10%[46.1 µM]
C/C(=N\NC(=O)c1ccc([N+](=O)[O-])cc1)c1cccc([N+](=O)[O-])c1,9%,3,-6%[46.1 µM],11,-20%[46.1 µM]
COc1ccc2c(c1)CCC/C2=N\Nc1nc(C(=O)NN)cs1,33%,76*,-6%,46*,6%[46.1 µM]
CCOC(=O)c1cccc(NC(=O)c2ccc(N(C)C)cc2)c1,-3%[2.32 µM],108*,?,68*,?
COc1cc(Br)ccc1C1C(C(=O)Nc2ccc(C)cc2C)=C(C)Nc2nnnn21 (stereo unspecified),nt,nt,?,nt,-18%[46.1 µM]
O=C(Nc1ccc2c(c1)OCO2)N1CCN(c2ccccc2)CC1,-28%,21,nt,10,nt
CCc1cc(C(=O)NNC(=S)Nc2ccccc2C)cs1,100%,96*,?,38*,?
CCOc1cc(C2C(C(=O)c3ccccc3)=C(C(=O)OC)Nc3nnnn32)ccc1O (stereo unspecified),-17%,33,-25%,23*,-2%
Fc1ccc(NC(=S)Nc2cccc3cnccc23)cc1,4%,32,nt,17*,-17%[46.1 µM]
CCCCNC(=O)Nc1ccc(Br)cn1,-2%,31*,9%,36*,1%
COc1ccc(Nc2nc(N)nc(COc3ccc(OC)cc3)n2)cc1,3%,1,-9%,-2,-14%
O=C(Nc1ccccc1)C1=C[C@H](c2ccc3c(c2)OCO3)C[C@H](OCc2ccc(CO)cc2)O1,2%,104*,nt,73*,nt
